The values below come from PubChem BioAssay AID743279 (National Center for Advancing Translational Sciences (NCATS), 2014).

“And” between values parts separate entries of the source, which are not always exact repeats. Identical values can stand only once. Hit rate of the full screen: of about 360,000 compounds, about 17,000 (4.7%) were called active. Not shown: some 5% with an inconclusive outcome. This is one part of a sample in which actives are shown more often than they occur. Rule as the data show it: active = activity change below about -50%; inconclusive = mostly about -30% to -49%; inactive = weaker than that.
% is scaled to controls: 0 for no effect and ±100 for the full control effect.

The nature of the test: qHTS for Inhibitors of Inflammasome Signaling: IL-1-beta AlphaLISA Primary Screen. To be noted: THP-1 LPS/ATP IL-1B secretion, 16 h; at 57.5 µM, active compounds read low. The method in brief:
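THP-1 cells pretreated 1 hr with compounds (up to 57.5 uM final), then stimulated with LPS (250 ng/mL final) plus ATP (1.25 mM final); secreted IL-1B measured by AlphaLISA after 16 hr, decreased signal indicating inhibition.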
`COCCN1CCN(C(=O)c2cc(COc3ccc(F)cc3Cl)on2)CC1`: the activity change is 22.2% (inactive). As to `CC(C)N(C(=O)CSc1nc(COc2ccccc2)nc2ccccc12)C(C)C`, the activity change is -71.7% (active). Take `CC(=O)Nc1ccc(C(=O)N(C2=NC(C)CS2)c2ccc(Cl)cc2)cc1` (stereo not given): the activity change result was “inactive”.

Consider `CCOc1cc2[nH]c(=S)n(Cc3ccc(C(=O)N4CCN(C)CC4)cc3)c(=O)c2cc1OCC`, for which the activity change is -53.6% (active). In the case of `CC(=O)c1c(C)n(-c2ccc(C)cc2)c2ccc(O)cc12` it was 12.1% (inactive); in that of `CCCS(=O)(=O)NC(=O)C1(C)CCCN(C(=O)c2ccnc(Cl)c2)C1` (stereo not given), 15.3% (inactive); in that of `COc1ccc(C(=O)NC(C)Cn2nc(C)cc2C)cc1OC1CCN(C(C)=O)CC1` (stereo not given), 0% (inactive). `COC(=O)c1ccc(NC(=O)c2ccccc2NS(=O)(=O)c2ccccc2)cc1`: the activity change was -61.7% (active). With `O=C(NCc1ccco1)/C(=C\c1cccc([N+](=O)[O-])c1)NC(=O)c1ccco1` the figure was 29.6% (inactive); with `Cc1cccc(C)c1-n1nnnc1C(CCc1ccccc1)N1CCN(C/C=C/c2ccccc2)CC1` (stereo not given), -7.14% (inactive); with `COC(=O)c1ccccc1NS(=O)(=O)c1ccc2[nH]c(=O)[nH]c2c1`, -16.3% (inactive). With `Cc1ccc(C(=O)N2CCCC(c3ccccc3)=N2)cc1`, the activity change was -5.32% (inactive). With `Cc1cc(O)ccc1NC1=CC(=O)CC(C)(C)C1`, the activity change was -0.895% (inactive). For `CC1(C)CC(N2CCN(C(c3ccccc3)c3ccccc3)CC2)=CC(=[N+]2CCCCC2)C1`, the activity change is -71.2% (active).

As to `O=c1oc2ccccc2cc1-c1csc(Nc2ccc(O)cc2)n1`, the activity change is -97.2% (active). For `O=C(Nc1ccc(N2CCOCC2)cc1)c1cccc2c(-c3ccc(F)c(F)c3)coc12`, the activity change was -5% (inactive). With `COc1ccc(CCN2C(=O)C(C)=C(C)C2=O)cc1OC` the figure was -6.73% (inactive); with `COc1ccc(S(=O)(=O)NC(=O)C2(C)CCN2C(=O)c2ccccc2CCc2ccccc2)cc1` (stereo not given), 22.1% (inactive).

As for `CCOC(=O)c1c(C)[nH]c(C)c1C(=O)COC(=O)/C=C/c1cccc([N+](=O)[O-])c1`, the activity change is -15% (inactive).

As for `CCOC(=O)c1cc2c(n(-c3ccc(C)cc3)c1=O)CCCC2=O`, the activity change is -18.1% (inactive). With `Cc1ccc(N2CCN(c3ccc([N+](=O)[O-])cn3)CC2)c(C)c1` the figure was -8.34% (inactive).

For the molecule `CC(=O)Nc1ccccc1C(=O)C(=O)Nc1ccc(F)cc1`, the activity change was 6.97% (inactive). With `O=C(Nc1cccc(O)c1)c1ccc(C(=O)c2ccccc2)o1` the figure was -53.4% (active); with `O=C(NOCc1ccccc1)c1cccc([N+](=O)[O-])c1`, -14.2% (inactive); with `O=C(NC(=S)Nc1ccc(Cl)cc1Cl)C1CC1`, 19.2% (inactive). For `C/C(=N\NC(=O)Cc1ccc(Cl)cc1)c1ccccn1`, the activity change is -103% (active). Consider `COc1cccc(/C=C/c2ccc3ccccc3n2)c1OC(C)=O`, for which the activity change is -103% (active). For the molecule `COC(=O)C1C(=O)NCC1c1ccc(OC)cc1` (stereo not given), the activity change was 5.62% (inactive). As for `N#Cc1ccc(/C=C2\CCn3c2nc2cc(C(=O)O)ccc2c3=O)cc1`, the activity change was -13.5% (inactive). With `O=C1CCCC2=C1C(c1cccs1)CC(=O)N2c1ccc(F)cc1` (stereo not given), the activity change is 20.1% (inactive).

As to `CC(C)(CCl)C(=O)Nc1ccc(Sc2ccc(F)cc2)cc1`, the activity change is -12.9% (inactive). For the molecule `O=C(CN(Cc1ccc(Br)cc1)S(=O)(=O)c1ccccc1)NCc1ccncc1`, the activity change was -5.94% (inactive). In the case of `O=C(Nc1cccc2ccccc12)c1[nH]c(-c2ccccc2)c2c1C(=O)N(C1CC1)C2=O` it was -16.9% (inactive); in that of `COc1ccc(OC)c(C(=O)NC(CC(N)=O)c2ccc(N3CCC(N4CCCCC4)CC3)c([N+](=O)[O-])c2)c1` (stereo not given), 13.4% (inactive). As for `Nc1ncnc2c1ncn2[C@@H]1O[C@H](C(=O)NS(=O)(=O)c2c(Cl)nc3sccn23)[C@@H](O)[C@H]1O`, the activity change is -13.5% (inactive). With `O=C(OCCOc1ccccc1Cl)c1cc(S(=O)(=O)N2CCCCC2)ccc1N1CCOCC1` the figure was 11.6% (inactive); with `Cc1ccccc1C(OCCN(C)C)C1CCCCC1` (stereo not given), -55.7% (active); with `CCCOc1ccc(C(=O)CCC(=O)OC(C)C(=O)Nc2ccc(NC(C)=O)cc2)cc1` (stereo not given), 10.1% (inactive). As to `CCOc1ccc(NC(=O)c2nc(SCC)ncc2Cl)cc1`, the activity change is -0.255% (inactive).

In the case of `COc1ccccc1CN1CCN(C(c2ccccc2)c2ccccc2)CC1`, the activity change was -16.2% (inactive).

For `CCC(c1nnnn1-c1ccc2c(c1)OCCO2)N1CCN(c2ccc(C(F)(F)F)cn2)CC1` (stereo not given), the activity change is 25.4% (inactive). With `C[C@@H]1C[C@@H]2O[C@H]2/C=C\C=C\C(=O)Cc2c(Cl)c(O)cc(O)c2C(=O)O1` the figure was -108% (active); with `CCOC(=O)[C@]12CCC=C1N(Cc1ccccc1)C(=O)[C@H](CC(=O)N1CCCC1)C2`, 48.2% (inactive); with `COc1cccc(CN(C)CC(=O)Nc2ccccc2C(=O)Nc2ccccc2)c1`, 58.1% (inactive). In the case of `COc1cc2ccccc2cc1C(=O)N(CCN(C)C)c1nc2c(F)cccc2s1` it was 14.7% (inactive); in that of `COc1cc(OC)cc(-c2nc3ccccc3c(=O)n2NC(=O)c2cccnc2Cl)c1`, -0.823% (inactive). In the case of `C[C@]12C=CC(=O)C=C1CC[C@@H]1[C@@H]2C(=O)C[C@@]2(C)[C@H]1CC[C@]2(O)C(=O)CO` it was -14.3% (inactive) and -7.83% (inactive); in that of `CC1(C)O[C@@H]2CC3C4C[C@H](F)C5=CC(=O)C=CC5(C)C4C(O)CC3(C)[C@]2(C(=O)CO)O1` (stereo not given in full), -54.9% (active); in that of `NS(=O)(=O)c1ccc(CNC(=O)c2cccc(S(=O)(=O)N3CCc4ccccc43)c2)cc1`, -11.1% (inactive).

`Cc1noc(C)c1S(=O)(=O)N(C)C[C@H]1OCCCC[C@@H](C)Oc2ccc(NC(=O)CCCN(C)C)cc2C(=O)N([C@H](C)CO)C[C@@H]1C`: the activity change was 19.6% (inactive). With `C[C@@H]1CN([C@@H](C)CO)C(=O)c2cc(Br)cnc2O[C@H]1CN(C)Cc1ccc(-c2ccccc2)cc1` the figure was -13.1% (inactive).

In the case of `CN(c1ccccc1)c1nc(N)c([N+](=O)[O-])c(NCc2ccco2)n1`, the activity change is -23.7% (inactive).

As to `CC(=NC1CCN(Cc2ccccc2)CC1)c1c(O)[nH]c(=O)[nH]c1=O`, the activity change was 4.26% (inactive). As for `COc1ccc(CNC(=O)COC(=O)C2=Cc3ccccc3OC2)cc1`, the activity change was 1.65% (inactive). For `OCCN1CCN(CCO)C1=S`, the activity change is 15.9% (inactive).
